One experiment deals with OGDHL. Put plainly: pooled miR-30 sensor sort-seq; sequence = guide strand. The note with it: shRNA.
On to TTCAGCACAGGCACCTGTCTGT, for which the sensor-assay potency score (higher = more potent) stood at 0.114.
Same read-out and setting: as for TTCATAGGCACACACGTCCTGC, the figure is -1.24; as for TAAGCCTCCTCACAGATCCGGT, -0.839.
TGGAGAACTGCATCACACCAGG yielded a sensor-assay potency score (higher = more potent) of -1.03.
The same measure, in the same setting: the figure for TTGAATCTACAGATAAGCGAGG is -0.941; for TTTGAATCTACAGATAAGCGAG it is -0.201.
The same measure, in the same setting: as for TTCTACTTTGGTACACATGAGC, the figure is -0.678.
As for TACATCTCCTCCATGTAACTGG, the sensor-assay potency score (higher = more potent) was -0.405.
TACTTTGGTACACATGAGCTGT registered a sensor-assay potency score (higher = more potent) of -0.325.
Same read-out and setting: the figure for TTGCTCATCTGCAGGAACCTTT is -0.719; for TTGACCACGATCCAGTTGCAGT it is -1.4.
Regarding TTCTTGGTCATGTCCGCACGGC, the sensor-assay potency score (higher = more potent) is -0.866.

A further experiment deals with OLFML2A. The experiment is described as above. The note with it: shRNA.
Take TTTCCATAGTAGTAGTTGGTGA: the sensor-assay potency score (higher = more potent) was -0.818.
Still for that read-out and setting: as for TTCAAACATACAGACATCCAGG, the figure is -0.00393; as for TTGAGTTTCTCCATCTTCCACT, -0.593.
TTATACTTGACTTTGTTCTAAA came in with a sensor-assay potency score (higher = more potent) of -0.893.
For TTGTACATGTTACTCCAGCGGC, the sensor-assay potency score (higher = more potent) is -0.677.
For TAGTTGGTGACATAGATCCTGT, the sensor-assay potency score (higher = more potent) is -0.519.
The same measure, in the same setting: the figure for TACTTGATGATGTTCTTGGTGA is 0.197.
The same measure, in the same setting: as for TAGCTTGTACATGTTACTCCAG, the figure is -0.555.
Further: reference of the scale not given here.
